# SW480 rereplic – DNA re-replication induction in SW480 cells. actives 1.8% (n = 340,000). Potency, µM (highest dose often 46.1 µM), for inactives: at the top dose re-replication activation, most hits filed as activators. AID 624297. SW480 DNA re-replication, Hoechst DNA content imaging, 48 h; note: % of control where 0% means no effect; nearly all actives have a fitted effect of over 55% in size
#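 Per well, 250 cells were exposed to pinned compound for 48 hr. Nuclear DNA was visualised with Hoechst (40 min, 37 C) and total object intensity recorded by fluorescence scanning.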
# MCF10A rerep – DNA re-replication induction in MCF 10a cells; MCF 10A DNA re-replication, Hoechst nuclear intensity, 48 h; AID 624296; actives 2.9% (n = 350,000); Potency, µM (titrated, usually from 46.1 µM), for inactives: top-dose activity, positive = re-replication, hits mostly activators; note: % of control where 0% means no effect; nearly all actives have a fitted effect of over 50% in size
# KB-V1 MDR tox – kills drug-selected multidrug resistant KB-V1 cells | AID 1347076 | Potency, µM (doses to about 46.1 µM), usual class: cytotoxic | KB-V1 MDR cells viability, CellTiter-Glo, 72 h | actives 3.4% (n = 400,000); note: % is set by controls: 0 for no effect and ±100 for the full control effect; nearly all actives have a fitted effect of over 60% in size
#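 KB-V1 cells (P-gp-expressing MDR subline of KB-3-1) in phenol-red-free DMEM with 10% FBS were exposed to library compounds over a concentration series for 72 h at 37 degrees C. Viability read by CellTiter-Glo luminescence; concentration-effect curves fitted after normalization.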
# HT1080NT lethal – kills 2HG-producing HT-1080-NT fibrosarcoma cells; actives 1.6% (n = 360,000); Potency, µM (top dose mostly 46.1 µM), without a hit: at the highest dose activity, negative = less viability, actives largely listed as cytotoxic; HT-1080-NT fibrosarcoma viability, CellTiter-Glo ATP luminescence, 48 h; AID 686970;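 note: NT is the 2HG producing partner of a matched IDH1 knockdown line; 0% = DMSO-treated cells and -100% = media-only wells without cells; nearly all actives have a fitted effect of over 55% in size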
#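 A 48-hour cytotoxicity screen used HT-1080-NT cells plated 2 hours before compound delivery. ATP-based CellTiter-Glo luminescence measured viability, normalized to DMSO and no-cell controls.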
# HT1080 IDH1KD tx – toxicity to HT-1080 IDH1 knockdown cells (counter line); HT-1080 IDH1 knockdown viability, ATP luminescence, 48 h; actives 2% (n = 360,000); AID 686971; Potency, µM (titrated, usually from 46.1 µM), without a hit: at the highest dose activity, negative = toxicity, most hits filed as cytotoxic;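 note: 0% = DMSO wells and -100% = cell-free medium wells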
#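 IDH1KD HT-1080 cells, 750/well, RPMI + 5% FBS; compound pinned after 2 h settling; 48 h, 37 °C; CellTiter-Glo luminescence; % activity normalised to DMSO and no-cell wells; curves fitted, classed by r2 and efficacy.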
# KB-3-1 tox – KB-3-1 parental cell cytotoxicity; KB-3-1 viability, CellTiter-Glo ATP luminescence, 72 h; Potency, µM (titrated, usually from 46.1 µM), most hits filed as cytotoxic; actives 1.4% (n = 400,000); AID 1347075; note: % is set by controls: 0 for no effect and ±100 for the full control effect; nearly all actives have a fitted effect of over 60% in size
#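 Multi-concentration cytotoxicity screen in KB-3-1 cells grown in DMEM lacking phenol red with 10% FBS. After 72 h at 37 °C with compound, ATP-dependent luminescence was recorded.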
# The depositor's hits bear a star; i = inactive; ? = inconclusive; . = no result shown; [ ] = dose if it differs, or a comment. Compounds with a hit are over-represented: about 7.9% of the library has one in this group of screens. Calls come from the whole dose curve; as a rule, active = well fitted curve in the direction sought with a large enough effect; inconclusive = small, poorly fitted or top-dose-only effect, or another doubt; inactive = no such curve, though single readings can be large; an effect the other way counts as inactive or inconclusive. Potency is the fitted concentration of half-maximal effect.
SMILES,SW480 rereplic,MCF10A rerep,KB-V1 MDR tox,HT1080NT lethal,HT1080 IDH1KD tx,KB-3-1 tox
COc1ccc(Cc2nnc(NC(=O)c3ccc(OC)c(OC)c3)s2)cc1,?,3.7µM*,i,-13%,-13%,?
COc1ccc(NC(=O)CSc2nnc(-c3ccccn3)n2N)cc1Cl,-6%,2%,16µM*,-2%,-22%,i
CC(=O)C1=C(O)CCC1=NCCc1ccccc1,?,21µM*,i,13%,11%,i
Cn1c2c(c(=O)n(C)c1=O)CN(Cc1ccccc1)CN2,.,.,i,29%,3%,i
C=CCNC1=C2C[C@@H](C)C[C@H](OC)[C@H](O)[C@@H](C)/C=C(\C)[C@H](OC(N)=O)[C@@H](OC)/C=C\C=C(/C)C(=O)NC(=CC1=O)C2=O,3%,0.067µM*,.,.,.,.
C=C1[C@@H](O)[C@H](Cc2ccccc2)N(Cc2ccccc2Br)S1(=O)=O,-1%[9.22 µM],21µM*,?,?,23µM*,?
COC(=O)c1c(NS(=O)(=O)Cc2ccccc2)sc2c1CCCC2,3%,-9%,?,2%,-3%,i
COc1ccc(-n2c(C)cc(-c3cn4cccc(C)c4n3)c2C)cc1,-181%,?,i,-9%,-2%,i
COC(=O)c1sc(NC(=O)c2cc3nc(-c4ccc(Br)cc4)cc(C(F)(F)F)n3n2)c(C(=O)OC)c1C,.,.,i,.,.,i
CCN(CC)c1nc2c3c(nc4c(c3c1C#N)CC(=O)N4c1ccc(Cl)cc1)NC(C)=N2,4%,9.2µM*,i,-1%,-1%,?
C[C@]12c3[nH]c4cc(-c5ccco5)ccc4c3CCN1C(=O)[C@@H](CC(=O)NCc1cccc(C(F)(F)F)c1)C[C@@H]2C(=O)N1CCCCC1,?,-41%,?,?,?,18µM*
COC(=O)[C@@]12C[C@@H](CC(=O)NCCc3ccccc3OC)C(=O)N(CCc3ccc(OC)c(OC)c3)C1=CCC(C)(C)C2,.,.,21µM*,?,?,?
CCOc1ccc(NC(=O)c2c(NC(=O)c3ccccc3F)sc3c2CCC3)cc1,.,.,i,.,.,i
COC(=O)c1c(NC(=O)c2ccccc2N(C)S(=O)(=O)c2ccccc2)sc2c1CCCC2,12µM*,?,6.5µM*,?,?,4.6µM*
Nc1nc2nc(-c3ccccc3)cc(C(F)(F)F)c2s1,0%,6%,i,-28%,?,i
COc1cc(Cl)c(NC(=O)CCS(=O)(=O)c2cc3c(cc2Cl)NC(=O)CO3)c(OC)c1,.,.,i,.,.,i
COCCNC(=O)c1cc2c(-c3ccccc3F)nn(C)c2s1,-6%,19%,i,-7%,-16%,i
Cc1onc(-c2c(F)cccc2Cl)c1C(=O)O/N=C(\N)c1ccc([N+](=O)[O-])o1,103%,?,?,-18%,12µM*,i
COc1cc2c(cc1NC(=O)CCCCCN1C(=O)CCC1=O)oc1ccccc12,6%,1%,7.3µM*,-3%,-19%,i
Cc1nn(C)c(C)c1NC(=O)COc1ccc(F)cc1Br,-7%,16%,i,13µM*,-11%,i
Cc1cc2ncn(-c3ncccc3[N+](=O)[O-])c2cc1C,1%,-1%,i,3%,0%,i
Nc1nn(-c2ccccc2)nc1C(=O)OCc1c(F)cccc1Cl,.,.,i,.,.,i
CCOc1ccc(NC(=O)C2CCCN(S(=O)(=O)c3ccc4c(c3)CC(C)N4C(C)=O)C2)cc1 (configuration not stated),0%,0%,?,-1%,-1%,i
NC(=O)Nc1ccc(/C=C2\C=Cc3ccccc32)cc1,.,.,i,.,.,?
